“And” between values parts separate entries of the source, which are not always exact repeats. Identical values can stand only once. Results filed as inconclusive are left out. Some structures have more than one record in an assay (separate samples or runs), and their calls can disagree. The source made the active and inactive calls. The call rests on the fitted dose curve; in most records, active means well fitted curve in the direction sought with a large enough effect; inconclusive means small, poorly fitted or top-dose-only effect, or another doubt; inactive means no such curve, though single readings can be large; an effect the other way counts as inactive or inconclusive.
Legend:
[1] = Viability qHTS for spleen associated tyrosine kinase inhibitor (SYKi) naive MV4-11 cells (AID 1963823); settings: MV4-11 AML viability, CellTiter-Glo luminescence, 72 h; series mostly up to 45 µM; further: nearly all actives have a fitted effect of over 40% in size
Procedure, shortened: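 Read-out: CellTiter-Glo luminescence. Exposure: 72 hr, 37 C, 5% CO2, 95% humidity. Cells: MV4-11 without SYK inhibitor history, 500/well, qHTS format.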

[2] = Viability qHTS for spleen associated tyrosine kinase inhibitor (SYKi) drug resistant MV4-11 cells (AID 1963824); settings: SYKi-resistant MV4-11 viability, CellTiter-Glo, 72 h; series mostly up to 45 µM; further: nearly all actives have a fitted effect of over 35% in size
Procedure, shortened: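 SYK-inhibitor-resistant MV4-11 AML cells were seeded at 500 per well onto compound and cultured 72 hours (37 °C, 5% CO2). CellTiter-Glo was then added, and after 10 min at room temperature, luminescence gave viability.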

[3] = Quantitative highthroughput screen to assess conditional lethalithy of P12 Ichikawa cells grown in Human Plasma-Like Medium with dialyzed fetal bovine serum (HPLM+ds) (AID 1963879); settings: ATP luminescence, 48 h; Potency: viability; series mostly up to 45.8 µM; further: nearly all actives have a fitted effect of over 35% in size
Procedure, shortened: (§1)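 Each medium arm—HPLM with 10% dialyzed FBS, or RPMI1640 with 5 mM glucose and 10% untreated or dialyzed FBS—was screened against an 11-point, 3-fold compound titration for 48 h at 37 °C, with CellTiter-Glo luminescence as endpoint.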

[4] = Quantitative highthroughput screen to assess conditional lethalithy of P12 Ichikawa cells grown in RPMI1640 with dialyzed fetal bovine serum (RPMI+ds) (AID 1963880); settings: ATP luminescence, 48 h; Potency: P12-Ichikawa viability; series mostly up to 45.8 µM; further: nearly all actives have a fitted effect of over 35% in size;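 on Viability: 100% = DMSO wells and 0% = empty wells on each plate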
Procedure, shortened: as §1

[5] = Quantitative highthroughput screen to assess conditional lethalithy of P12 Ichikawa cells grown in RPMI1640 with untreated serum (RPMI+s) (AID 1963881); settings: ATP luminescence, 48 h; Potency: viability; series mostly up to 45.8 µM; further: nearly all actives have a fitted effect of over 35% in size;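 on Viability: 100% = DMSO wells and 0% = empty wells without cells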
Procedure, shortened: as §1

[6] = Quantitative highthroughput screen to assess conditional lethalithy of SEM cells grown in Human Plasma-Like Medium with dialyzed fetal bovine serum (HPLM+ds) (AID 1963882); settings: SEM B-ALL cells in HPLM+ds, CellTiter-Glo viability, 48 h; series mostly up to 45.8 µM; further: nearly all actives have a fitted effect of over 35% in size
Procedure, shortened: as §1

[7] = Quantitative highthroughput screen to assess conditional lethalithy of SEM cells grown in RPMI1640 with unreated serum (RPMI+s) (AID 1963883); settings: SEM B-ALL cells, CellTiter-Glo viability, 48 h; series mostly up to 45.8 µM; further: nearly all actives have a fitted effect of over 35% in size;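 on Viability: 100% = DMSO wells and 0% = empty wells without cells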
Procedure, shortened: as §1

[8] = Cellular viability qHTS for adrenocortical cancer (ACC) cell line SW-13 (AID 1963989); settings: SW-13 ACC cells viability, CellTiter-Glo, 48 h; activity (max response): stronger effect = lower value; further: nearly all actives have a fitted effect of over 65% in size;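 on activity (max response): cells grown in serum-free medium with ITS supplement; on the % scale 0 is the no-effect control and ±100 the full control effect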
Procedure, shortened: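 SW-13 cells in ITS-supplemented serum-free DMEM were plated overnight, then exposed for 48 h at 37C to compound titrations (up to 46 uM final). Viability was read by CellTiter-Glo luminescence; four-parameter logistic fits gave IC50 and efficacy.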

[9] = Quantitative highthroughput screen to assess conditional lethalithy of SEM cells grown in RPMI1640 with dialyzed fetal bovine serum (RPMI+ds) (AID 1963884); settings: SEM B-ALL cells, RPMI+dialyzed FBS, CellTiter-Glo viability, 48 h; series mostly up to 45.8 µM; further: nearly all actives have a fitted effect of over 35% in size;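 on Viability: 100% = DMSO control wells and 0% = empty wells without cells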
Procedure, shortened: as §1

[10] = Cellular viability qHTS for adrenocortical cancer (ACC) cell line NCI-H295R (AID 1963990); settings: CellTiter-Glo ATP luminescence, 48 h; series mostly up to 46.1 µM; further: nearly all actives have a fitted effect of over 60% in size
Procedure, shortened: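 Luminescent ATP read-out (CellTiter-Glo, 20 min RT) after 48 h drug exposure of NCI-H295R cells; a titration up to 46 uM final. Data normalized to doxorubicin (100% inhibition) and DMSO (0%); 4-parameter fit gives IC50, max response.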

[11] = Quantitative highthroughput screen to assess conditional lethalithy of NOMO1 cells grown in Human Plasma-Like Medium with dialyzed fetal bovine serum (HPLM+ds) (AID 1963878); settings: NOMO1 AML cells in HPLM+ds, CellTiter-Glo viability, 48 h; series mostly up to 45.8 µM; further: nearly all actives have a fitted effect of over 35% in size;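 on Viability: 100% = DMSO wells and 0% = empty wells on each plate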
Procedure, shortened: as §1
Potency means the concentration at half of the fitted maximal effect.

O=C(Nc1ccc(OC(F)(F)F)cc1)c1sccc1NCc1ccnc2ccccc12
active: Potency [1] 5.25 µM and 5.17 µM | Potency [2] 4.68 µM and 5.8 µM | Potency [3] 469 nM | Potency [4] 2350 nM | Potency [5] 2350 nM | Potency [6] 2960 nM | Potency [7] 2960 nM
inactive: activity (max response) [8] -29.8%

COc1ccc(C=Cc2cc(OC)c(OC)c(OC)c2)cc1NC(=O)[C@H](N)CO
active: Potency [1] 33.2 nM | Potency [2] 41.7 nM | Potency [3] 29.6 nM | Potency [4] 46.9 nM | Potency [5] 16.6 nM | Potency [6] 26.4 nM | Potency [7] 20.9 nM | Potency [9] 29.6 nM | Potency [8] 0.126 µM | Potency [10] 0.199 µM

COc1cc(-c2nn(C3CCC(N4CCN(C(C)=O)CC4)CC3)c3ncnc(N)c23)ccc1NC(=O)c1cc2ccccc2n1C (stereo not drawn)
inactive: Potency [3] | Potency [4] | Potency [5] | Potency [6] | Potency [7] | Potency [9] | activity (max response) [8] -14.1% | Potency [10]
inactive and 2.63 µM (active): Potency [1]
active: Potency [2] 2950 nM

O=C(Nc1ccc([N+](=O)[O-])cc1Cl)c1cc(Cl)ccc1O
active: Potency [1] 920 nM and 934 nM | Potency [2] 1.16 µM and 742 nM | Potency [3] 3720 nM | Potency [4] 2960 nM | Potency [5] 2350 nM | Potency [8] 142 nM and 447 nM | Potency [10] 224 nM and 1 µM

CN(C)CC[C@H](CSc1ccccc1)Nc1ccc(S(=O)(=O)NC(=O)c2ccc(N3CCN(Cc4ccccc4-c4ccc(Cl)cc4)CC3)cc2)cc1[N+](=O)[O-]
active: Potency [1] 148 nM | Potency [2] 33.2 nM | Potency [3] 1480 nM | Potency [4] 2350 nM | Potency [6] 59 nM | Potency [7] 93.5 nM | Potency [9] 46.9 nM | Potency [10] 22.4 µM

S=C(NCc1ccc2c(c1)OCO2)N1CCN(c2ncnc3c2oc2ccccc23)CC1
active: Potency [1] 3320 nM | Potency [2] 1860 nM | Potency [11] 38200 nM | Potency [7] 42900 nM | Potency [9] 27000 nM

Cc1nc(N)sc1-c1ccnc(Nc2ccc(N3CCOCC3)cc2)n1
active: Potency [1] 82 nM | Potency [2] 164 nM | Potency [11] 4180 nM | Potency [7] 2350 nM | Potency [9] 2090 nM
inactive: activity (max response) [8] 4.45% | Potency [10]

CC(C)(O)CNc1nc(Nc2ccnc(C(F)(F)F)c2)nc(-c2cccc(C(F)(F)F)n2)n1
active: Potency [1] 14800 nM | Potency [2] 14800 nM | Potency [3] 2950 nM | Potency [4] 2950 nM | Potency [5] 2950 nM | Potency [9] 3310 nM

CN1CCN(CCOc2cc(OC3CCOCC3)c3c(Nc4c(Cl)ccc5c4OCO5)ncnc3c2)CC1
active: Potency [1] 6.51 µM and 5.9 µM | Potency [2] 9.2 µM and 9.34 µM | Potency [3] 8330 nM | Potency [4] 18700 nM | Potency [5] 29600 nM | Potency [7] 6620 nM | Potency [9] 10500 nM | Potency [8] 3.98 µM | Potency [10] 31.6 µM

O[C@@H](CNC[C@H](O)[C@H]1CCc2cc(F)ccc2O1)[C@@H]1CCc2cc(F)ccc2O1
inactive: Potency [3]
active: Potency [1] 10600 nM | Potency [2] 21100 nM | Potency [11] 20900 nM | Potency [10] 18.4 µM

COc1ccc(-c2cc3c(C)nc(N)nc3n(C3CCC(OCCO)CC3)c2=O)cn1 (stereo not drawn)
active: Potency [1] 105 nM | Potency [2] 206 nM and 417 nM | Potency [11] 105 nM | Potency [6] 833 nM | Potency [7] 469 nM | Potency [9] 1870 nM | Potency [8] 1.12 µM | Potency [10] 0.501 µM

CN(C)CCOC(c1ccccc1)c1ccccc1
inactive: Potency [1] | Potency [2] | Potency [11] | Potency [5] | Potency [6] | Potency [7] | Potency [9] | activity (max response) [8] 0.185% and 9.44% | Potency [10]

Cc1ccc(C(=O)Nc2ccc(CN3CCN(C)CC3)c(C(F)(F)F)c2)cc1C#Cc1cnc2cccnn12
inactive: Potency [1]
active: Potency [2] 5.3 nM | Potency [11] 935 nM | Potency [8] 3.16 µM | Potency [10] 4.47 µM

C[C@H](Cc1ccc(O)c(O)c1)[C@@H](C)Cc1ccc(O)c(O)c1
active: Potency [1] 1460 nM | Potency [2] 1.86 µM and 1.03 µM | Potency [3] 20900 nM | Potency [4] 16600 nM | Potency [5] 18700 nM

CN(C)C1CCN(C(=O)c2ccc(NC(=O)Nc3nc(N4CCOCC4)nc(N4CCOCC4)n3)cc2)CC1
active: Potency [1] 25.2 nM and 37.2 nM | Potency [2] 35.5 nM and 59 nM | Potency [11] 23.5 nM | Potency [6] 74.3 nM | Potency [9] 296 nM | Potency [8] 0.316 µM
